In PubChem BioAssay (EPA / NIEHS):
Activity calls are given as the source filed them. Rule for the calls: active = hit-call score of the fitted dose curve at least 0.9, where 1 is the maximum; inactive = score below 0.9.

Key:
[1] = BSK_hDFCGF_Proliferation: Cell Proliferation Assessment in the BioMAP Diversity Plus: hDFCGF Assay (AID 2283059); conditions: primary human foreskin fibroblasts;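 note: curves fitted for both rise and fall of signal versus DMSO baseline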
Outline: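 This proliferation readout used SRB total-protein staining of human foreskin fibroblasts […], normalized to DMSO with bidirectional curve fitting.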

[2] = read-out: Macrophage colony-stimulating factor (MCSF), CSF1 (gene 1435); assay: BSK_hDFCGF_MCSF: BioMAP Diversity Plus: hDFCGF Assay for Macrophage colony-stimulating factor (MCSF) Biomarker Activity (AID 2283060); conditions: primary human foreskin fibroblasts; actives raise or lower the signal
Outline: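 fibroblasts (human foreskin, primary), 24 h post-dose; M-CSF by ELISA; bidirectional fit, DMSO = baseline.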

[3] = BSK_hDFCGF_SRB: Viability Assessment in the BioMAP Diversity Plus: hDFCGF Assay (AID 2283061); conditions: primary human foreskin fibroblasts;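 note: cells exposed to compound for 24 h before the read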
Outline: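 SRB-based viability read on primary human skin fibroblasts at 24 h: TCA fixation, 0.1% dye, 560 nm. Gain or loss of signal is fitted against the DMSO negative control.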

[4] = read-out: TIMP metallopeptidase inhibitor 1 (TIMP1), TIMP1 (gene 7076); assay: BSK_hDFCGF_TIMP1: BioMAP Diversity Plus: hDFCGF Assay for TIMP metallopeptidase inhibitor 1 (TIMP1) Biomarker Activity (AID 2283062); conditions: primary human foreskin fibroblasts; actives raise or lower the signal
Outline: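 Bidirectional curve fitting against DMSO baseline yielded this endpoint, based on ELISA detection of TIMP-1 in primary human foreskin fibroblasts exposed to compound for 24 h.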

[5] = read-out: Monokine induced gamma interferon (MIG), CXCL9 (gene 4283); assay: BSK_hDFCGF_MIG: BioMAP Diversity Plus: hDFCGF Assay for Monokine induced gamma interferon (MIG) Biomarker Activity (AID 2283063); conditions: primary human foreskin fibroblasts; actives raise or lower the signal
Outline: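 Endpoint derived by bidirectional fitting relative to DMSO; MIG quantified via ELISA in primary human foreskin fibroblasts harvested 24 h after dosing.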

[6] = read-out: Matrix Metallopeptidase 1 (MMP1), MMP1 (gene 4312); assay: BSK_hDFCGF_MMP1: BioMAP Diversity Plus: hDFCGF Assay for Matrix Metallopeptidase 1 (MMP1) Biomarker Activity (AID 2283064); conditions: primary human foreskin fibroblasts; actives raise or lower the signal
Outline: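 Primary human foreskin fibroblasts exposed to chemicals for 24 h; MMP1 measured by ELISA. Cytotoxicity tracked by SRB staining in parallel cultures; bidirectional fit relative to DMSO.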

[7] = read-out: Vascular cell adhesion molecule 1 (VCAM1), VCAM1 (gene 7412); assay: BSK_hDFCGF_VCAM1: BioMAP Diversity Plus: hDFCGF Assay for Vascular cell adhesion molecule 1 (VCAM1) Biomarker Activity (AID 2283065); conditions: primary human foreskin fibroblasts; actives raise or lower the signal
Outline: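 Measured after 24 h chemical treatment of primary human skin fibroblasts, VCAM-1 was detected by ELISA and concentration-response analysed in both directions versus DMSO vehicle.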

[8] = read-out: Plasminogen activator inhibitor-1 (PAI1), SERPINE1 (gene 5054); assay: BSK_hDFCGF_PAI1: BioMAP Diversity Plus: hDFCGF Assay for Plasminogen activator inhibitor-1 (PAI1) Biomarker Activity (AID 2283066); conditions: primary human foreskin fibroblasts; actives raise or lower the signal
Outline: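 Human foreskin fibroblasts in the hDFCGF system were dosed with compound for 24 h; PAI-1 was quantified by ELISA. Bidirectional curve fitting used DMSO as negative control and baseline.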

[9] = read-out: Intercellular Adhesion Molecule 1 (ICAM1), ICAM1 (gene 3383); assay: BSK_KF3CT_ICAM1: BioMAP Diversity Plus: KF3CT Assay for Intercellular Adhesion Molecule 1 (ICAM1) Biomarker Activity (AID 2283067); conditions: primary human keratinocytes with fibroblasts; actives raise or lower the signal
Outline: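 Bidirectional curve fitting against a DMSO baseline was applied to ICAM-1 ELISA signal from primary human skin co-cultures harvested 24 h after treatment, with SRB staining of parallel wells for overt cytotoxicity.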

[10] = read-out: Interferon-gamma inducible Protein 10 (IP10), CXCL10 (gene 3627); assay: BSK_KF3CT_IP10: BioMAP Diversity Plus: KF3CT Assay for Interferon-gamma inducible Protein 10 (IP10) Biomarker Activity (AID 2283068); conditions: primary human keratinocytes with fibroblasts; actives raise or lower the signal
Outline: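 Signal is secreted/surface IP-10 by ELISA in a human primary skin co-culture of keratinocytes and foreskin fibroblasts, taken 24 h post-dosing; DMSO served as negative control.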

[11] = BSK_KF3CT_SRB: Viability Assessment in the BioMAP Diversity Plus: KF3CT Assay (AID 2283069); conditions: primary human keratinocytes with fibroblasts;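 note: total protein by sulforhodamine B staining as a cytotoxicity measure; read 24 h after compound addition; fitted for both signal gain and loss against DMSO baseline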
Outline: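 Human keratinocyte and foreskin fibroblast co-culture exposed to chemical for 24 h. Total protein measured in parallel cultures by 0.1% sulforhodamine B staining after 10% TCA fixation, read at 560 nm; bidirectional fit relative to DMSO.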

[12] = read-out: Interleukin-1 alpha (IL1a), IL1A (gene 3552); assay: BSK_KF3CT_IL1a: BioMAP Diversity Plus: KF3CT Assay for Interleukin-1 alpha (IL1a) Biomarker Activity (AID 2283070); conditions: primary human keratinocytes with fibroblasts; actives raise or lower the signal
Outline: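 Primary human keratinocyte plus foreskin fibroblast co-culture, dosed and measured at 24 h in 96-well plates. IL-1a level quantified by ELISA; bidirectional fit relative to DMSO.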

[13] = read-out: TIMP metallopeptidase inhibitor 2 (TIMP2), TIMP2 (gene 7077); assay: BSK_KF3CT_TIMP2: BioMAP Diversity Plus: KF3CT Assay for TIMP metallopeptidase inhibitor 2 (TIMP2) Biomarker Activity (AID 2283071); conditions: primary human keratinocytes with fibroblasts; actives raise or lower the signal
Outline: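 Human primary keratinocyte/foreskin fibroblast co-culture dosed with chemical and sampled at 24 h. TIMP-2 levels quantified by ELISA; bidirectional fitting against DMSO negative control as baseline.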

[14] = read-out: C-C motif chemokine 2 (Homo sapiens) (UniProt P13500); assay: BSK_KF3CT_MCP1: BioMAP Diversity Plus: KF3CT Assay for Monocyte Chemoattractant Protein 1 (MCP1/CCL2) Biomarker Activity (AID 2283073); conditions: primary human keratinocytes with fibroblasts; actives raise or lower the signal
Outline: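 Biomarker MCP-1 is measured by ELISA in primary human keratinocytes co-cultured with foreskin fibroblasts, 24 h after chemical treatment; DMSO serves as the negative control and activity baseline.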

[15] = read-out: Matrix Metallopeptidase 9 (MMP9), MMP9 (gene 4318); assay: BSK_KF3CT_MMP9: BioMAP Diversity Plus: KF3CT Assay for Matrix Metallopeptidase 9 (MMP9) Biomarker Activity (AID 2283074); conditions: primary human keratinocytes with fibroblasts; actives raise or lower the signal
Outline: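 Human keratinocyte and foreskin fibroblast co-culture exposed to chemicals for 24 h; MMP9 biomarker measured by ELISA, bidirectional fitting relative to DMSO; cytotoxicity tracked by SRB total protein staining in parallel cultures.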

[16] = read-out: urokinase plasminogen activator (uPA), PLAU (gene 5328); assay: BSK_KF3CT_uPA: BioMAP Diversity Plus: KF3CT Assay for urokinase plasminogen activator (uPA) Biomarker Activity (AID 2283075); conditions: primary human keratinocytes with fibroblasts; actives raise or lower the signal
Outline: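 Primary human keratinocyte/foreskin fibroblast co-culture exposed to chemical; uPA measured by ELISA at 24 h. Bidirectional fit versus DMSO, with parallel SRB total-protein staining for cytotoxicity.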

[17] = read-out: CD40, CD40 (gene 958); assay: BSK_LPS_CD40: BioMAP Diversity Plus: LPS Assay for CD40 Biomarker Activity (AID 2283076); conditions: primary human HUVEC with PBMC; actives raise or lower the signal
Outline: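 Using a multiplexed primary human co-culture (umbilical vein endothelium plus PBMC), CD40 was read by ELISA 24 h after dosing, with cytotoxicity tracked by sulforhodamine B staining of parallel cultures and activity fitted bidirectionally versus DMSO.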

[18] = read-out: E-selectin (Homo sapiens) (UniProt P16581); assay: BSK_LPS_Eselectin: BioMAP Diversity Plus: LPS Assay for Eselectin Biomarker Activity (AID 2283077); conditions: primary human HUVEC with PBMC; actives raise or lower the signal
Outline: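 Dose chemical onto LPS-driven HUVEC/PBMC co-culture; after 24 h, run ELISA for E-selectin; fit up- and down-going responses relative to DMSO control.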

[19] = read-out: Interleukin-8 (IL8), CXCL8 (gene 3576); assay: BSK_LPS_IL8: BioMAP Diversity Plus: LPS Assay for Interleukin-8 (IL8) Biomarker Activity (AID 2283078); conditions: primary human HUVEC with PBMC; actives raise or lower the signal
Outline: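 In this LPS system, chemical-treated human umbilical vein endothelium/PBMC co-cultures were harvested at 24 h for IL-8 ELISA.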

[20] = read-out: Transforming growth factor beta 1 (TGFb1), TGFB1 (gene 7040); assay: BSK_KF3CT_TGFb1: BioMAP Diversity Plus: KF3CT Assay for Transforming growth factor beta 1 (TGFb1) Biomarker Activity (AID 2283072); conditions: primary human keratinocytes with fibroblasts; actives raise or lower the signal
Outline: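 Human keratinocyte plus foreskin fibroblast primary co-culture, dosed with chemical for 24 h. TGF-b1 quantified by ELISA. Activity fitted bidirectionally against DMSO negative control as baseline.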

Measured: outcome

Sequence of E-selectin (Homo sapiens) (P16581 whole entry, looked up): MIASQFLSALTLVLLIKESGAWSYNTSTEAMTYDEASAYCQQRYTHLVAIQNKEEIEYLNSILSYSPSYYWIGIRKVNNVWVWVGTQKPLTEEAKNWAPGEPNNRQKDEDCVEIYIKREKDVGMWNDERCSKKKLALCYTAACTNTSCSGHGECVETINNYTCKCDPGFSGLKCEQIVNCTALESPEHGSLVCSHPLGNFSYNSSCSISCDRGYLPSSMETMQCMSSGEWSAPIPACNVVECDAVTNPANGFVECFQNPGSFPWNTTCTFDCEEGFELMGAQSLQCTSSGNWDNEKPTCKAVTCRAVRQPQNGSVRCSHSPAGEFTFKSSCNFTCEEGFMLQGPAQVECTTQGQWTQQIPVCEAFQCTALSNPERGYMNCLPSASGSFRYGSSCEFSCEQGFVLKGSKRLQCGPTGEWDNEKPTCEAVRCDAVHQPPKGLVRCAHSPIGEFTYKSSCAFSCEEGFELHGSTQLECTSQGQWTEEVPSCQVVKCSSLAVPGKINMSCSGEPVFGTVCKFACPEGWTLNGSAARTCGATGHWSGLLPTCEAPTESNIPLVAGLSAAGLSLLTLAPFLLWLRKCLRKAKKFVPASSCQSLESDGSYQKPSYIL

O=C(N[C@H]1CN2CCC1CC2)c1cc2ccoc2cn1
inactive: [1] | [2] | [3] | [4] | [5] | [6] | [7] | [8] | [9] | [10] | [11] | [12] | [13] | [14] | [15] | [16] | [17] | [18] | [19]

CCCN(CCC)N=O
inactive: [1] | [2] | [3] | [4] | [5] | [6] | [7] | [8] | [9] | [10] | [11] | [12] | [13] | [14] | [15] | [16] | [17] | [18] | [19]

Cc1cccc(C)c1N
inactive: [1] | [2] | [3] | [4] | [5] | [6] | [7] | [8] | [9] | [10] | [11] | [12] | [13] | [20] | [14] | [15] | [17] | [18] | [19]

CC(C)(O)C(=O)Nc1ccc([N+](=O)[O-])c(C(F)(F)F)c1
inactive: [1] | [2] | [3] | [4] | [5] | [6] | [7] | [8] | [9] | [10] | [11] | [12] | [13] | [14] | [15] | [16] | [17] | [18]

CCC(C)(CC)c1cc(NC(=O)c2c(OC)cccc2OC)on1
inactive: [1] | [2] | [3] | [4] | [5] | [6] | [7] | [8] | [9] | [10] | [11] | [12] | [13] | [14] | [15] | [16] | [17] | [18] | [19]

Nn1cnnc1
inactive: [1] | [2] | [3] | [4] | [5] | [6] | [8] | [9] | [10] | [11] | [12] | [13] | [20] | [14] | [15] | [16] | [17] | [18] | [19]
